Entries with a potency or affinity are not part of this list.
Legend:
Staphylococcus aureus = conditions: Concentration 32 ug.mL-1; ASSAY_TEST Inhibition of Bacterial Growth; detection method Absorption (OD600); MEDIA CAMHB; plate type 384well; NBS; CORNING #3640; time 18 hr
Escherichia coli = conditions: Concentration 32 ug.mL-1; ASSAY_TEST Inhibition of Bacterial Growth; detection method Absorption (OD600); MEDIA CAMHB; plate type 384well; NBS; CORNING #3640; time 18 hr

Compound: COC(COc1cncc2nnc(-c3ccc(C#N)cc3)n12)c1ccc(F)c(F)c1 (centres undefined)
- Inhibition (Staphylococcus aureus): -4.85%
- Inhibition (Escherichia coli): 2.52%

Compound: CCN1C(=O)c2cccc3c(-c4cn(CCN5CCCNCCN(CCn6cc([C@]7(O)CC[C@H]8[C@@H]9CCc%10cc(O)ccc%10[C@H]9CC[C@@]87C)nn6)CCCNCC5)nn4)ccc(c23)C1=O.OCCN1CCN(CCCN2c3ccccc3Sc3ccc(Cl)cc32)CC1.[O-][Cl+3]([O-])([O-])[O-].[O-][Cl+3]([O-])([O-])[O-].[Zn+2]
- Inhibition (Staphylococcus aureus): 38.05%
- Inhibition (Escherichia coli): 0.56%

Compound: Fc1ccc(CCOc2cncc3nnc(-c4ccc(C(F)(F)F)nc4)n23)cc1F
- Inhibition (Staphylococcus aureus): 6.53%
- Inhibition (Escherichia coli): 1.6%

Compound: O.O=C1c2cccc3c(-n4cc(CN5CCCNCCN(Cc6cn(-c7ccc8c9c(cccc79)C(=O)N(CCCO)C8=O)nn6)CCCNCC5)nn4)ccc(c23)C(=O)N1CCCO.[Cl-].[Cl-].[Zn+2]
- Inhibition (Staphylococcus aureus): 7.81%
- Inhibition (Escherichia coli): 6.15%

Compound: Fc1ccc(CCOc2cncc3nnc(-c4ccc(Cl)cc4)n23)cc1F
- Inhibition (Staphylococcus aureus): -7.02%
- Inhibition (Escherichia coli): -0.47%

Compound: N#Cc1ccc(-c2nnc3cncc(OCC(O)c4ccc(F)c(F)c4)n23)cc1 (centres undefined)
- Inhibition (Staphylococcus aureus): -3.19%
- Inhibition (Escherichia coli): 2.25%

Compound: CN(C)C(COc1cncc2nnc(-c3ccc(C#N)cc3)n12)c1ccc(F)c(F)c1 (centres undefined)
- Inhibition (Staphylococcus aureus): -0.93%
- Inhibition (Escherichia coli): 3.93%

Reference: ChEMBL document CHEMBL4513155, “CO-ADD screening of University of Sydney (Australia) compounds” (2021)
